The whole screen tested about 360,000 compounds, of which about 9,100 (2.5%) were called active. Another 4% or so got no clear call; they are omitted. Only a selection was taken, and actives are over-represented in it overall. Unmarked numbers belong to inactive results. Rule as the data show it: active = max response below about -50%; inconclusive = no clear call, values can overlap the other calls; inactive = above that.
% is scaled to controls: 0 for no effect and ±100 for the full control effect.

Sequence of D(3) dopamine receptor (Homo sapiens) (P35462 whole entry, looked up): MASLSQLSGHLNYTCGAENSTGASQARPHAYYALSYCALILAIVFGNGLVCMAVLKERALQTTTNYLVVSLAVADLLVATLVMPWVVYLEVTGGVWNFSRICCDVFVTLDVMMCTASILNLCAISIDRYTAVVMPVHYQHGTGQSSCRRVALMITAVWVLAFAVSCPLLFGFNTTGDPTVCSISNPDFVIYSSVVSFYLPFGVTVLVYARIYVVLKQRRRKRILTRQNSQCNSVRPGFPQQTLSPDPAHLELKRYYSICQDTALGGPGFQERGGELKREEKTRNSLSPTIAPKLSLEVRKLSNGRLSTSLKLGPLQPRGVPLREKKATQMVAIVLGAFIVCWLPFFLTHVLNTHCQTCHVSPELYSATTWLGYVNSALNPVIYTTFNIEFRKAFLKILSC

The experiment concerns the target D(3) dopamine receptor (Homo sapiens) (UniProt P35462). Kind of experiment: qHTS of D3 Dopamine Receptor Antagonist: qHTS. The following applies: D3R cells, DiscoveRx beta-arrestin luminescence, antagonist mode; active compounds read low. In outline: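 Cells expressing the human receptor were seeded at 1500 cells/well, incubated overnight at 37 degrees C in 5% CO2, then exposed to library compounds with dopamine controls for 90 minutes at 37 degrees C before luminescent detection.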
(In general: qHTS replaces the single test concentration by a dilution series.)
Consider `CNC(=S)Nc1ccc([N+](=O)[O-])cc1`, for which the max response, negative = inhibition was -17.8%.

Turning to `C[C@H](CO)N1C[C@H](C)[C@@H](CN(C)S(=O)(=O)c2ccc(Oc3ccccc3)cc2)OCc2cn(nn2)CCCC1=O`, the max response, negative = inhibition was 2.13%. `CN(CC(=O)NC1CCN(Cc2ccccc2)CC1)S(=O)(=O)c1ccc(Cl)s1`: the max response, negative = inhibition was -58.6% (active). `Cn1c(C(=O)NCCN2CCc3ccccc3C2)cc2c(=O)[nH]c3ccccc3c21`: the max response, negative = inhibition was -59.2% (active). Consider `CCCOc1ccc(F)cc1-c1cc(C(=O)NCc2ccc(F)cc2)[nH]n1`, for which the max response, negative = inhibition is -2.32%. Then `COc1ccc(OCC(=O)NNC(=O)C2CCC2)cc1`, with -0.824%. The result for `CCCn1c(N)c(C(=O)CSc2nnc(Cc3cccs3)n2C2CC2)c(=O)[nH]c1=O` reads 31%. The result for `CCNC(=O)C1(C)CCCN(Cc2noc(-c3ccccc3OC)n2)C1` (stereo not drawn) reads 23.6%.

As to `O=C(Nc1nccs1)C1CCCN1S(=O)(=O)c1cccc2cccnc12` (stereo not drawn), the max response, negative = inhibition was -56.6% (active). On to `Cc1csc(=O)n1CCC(=O)OCC(=O)Nc1ccc(N2CCOCC2)cc1`, for which the max response, negative = inhibition is -0.664%. For the molecule `COc1ccc(CCNS(=O)(=O)c2cccc([N+](=O)[O-])c2)cc1`, the max response, negative = inhibition was -20.3%.

For `CC(=O)c1nn(-c2ccccc2)c(=Nc2ccccc2)cc1C`, the max response, negative = inhibition is 18.5%. Then `CCc1oc(-c2ccc(OC)cc2)c(C(=O)OCCCCCO)c1C(C)OCCO` (stereo not drawn), with 14.5%; and `COc1ccc(-c2ccc(Nc3ccc(S(=O)(=O)N4CCCC4)cc3)nn2)cc1OC`, with 39.5%. In the case of `COC(=O)C[C@H]1C=C[C@@H](NS(=O)(=O)c2ccc(C)cc2)[C@@H](CO)O1`, the max response, negative = inhibition is 14.9%. Then `O=C(c1ccc(Cl)cc1)c1ccc(OCC(O)CN2CCCCC2)cc1` (stereo not drawn), with -2.74%; and `COc1c(C)cc(C(O)c2ncc(-c3cccc(C(F)(F)F)c3)[nH]2)cc1C` (stereo not drawn), with 0%; and `Cc1cccc(CN2CCN(Cc3cnn(-c4ccccc4F)c3)CC2CCO)n1` (stereo not drawn), with -69% (active). For the molecule `CCN(CCN(C)C)C(=O)c1ccc2nc(C)c(N(C)C(=O)CCc3ccccc3)n2c1`, the max response, negative = inhibition is 14.8%.

Turning to `Cc1ccc(S(=O)(=O)Nc2nc(C)cc(-n3nc(C)cc3C)n2)cc1`, the max response, negative = inhibition was -12.2%. The result for `Cc1ccc(Cc2cnc(NC(=O)/C(C#N)=C/c3ccc(-c4cccc([N+](=O)[O-])c4)o3)s2)cc1` reads -59.9% (active); that for `O=C(NCc1ccco1)c1cccc(-c2ccc3nncn3c2)c1`, -9.17%; that for `O=S(=O)(c1cccc(C(F)(F)F)c1)N1c2ccccc2-n2cccc2C1c1cccnc1` (stereo not drawn), 9.86%.

As for `Cc1cc(C(=O)N2CCCC2(C)C(=O)O)c(C)o1` (stereo not drawn), the max response, negative = inhibition was 16.6%.

With `CC(=O)N(C1=C(Cl)C(=O)c2ccccc2C1=O)c1ccc(C(=O)O)cc1`, the max response, negative = inhibition is -17.6%. Then `CC(C)(C)Cc1c(C2CCCCC2)nc2ccc(Br)cn12`, with 20.9%; and `OC[C@@H]1CN(Cc2ccc3c(c2)OCO3)C[C@H](n2cnc3c(NCc4ccco4)ncnc32)O1`, with -5.45%. The result for `C#CCN(C[C@@H]1[C@@H](OC(=O)NC2CC2)[C@@H](OC(=O)NC2CC2)Cn2c(=O)ccc(=O)n21)S(=O)(=O)c1ccc(C)cc1` reads 13.1%; that for `OCCC1CN(Cc2cccc(O)c2)CCN1CCc1ccccc1` (stereo not drawn), -52.7% (active); that for `Cc1ccc(CC2(C)C(=O)Nc3ccc(OC(F)(F)F)cc32)cc1` (stereo not drawn), 0.0703%. The result for `O=C(Nc1sc2c(c1C(=O)O)CCC2)c1ccccc1F` reads -1.53%; that for `OCCC1CN(Cc2cccc(OC3CCCC3)c2)CCN1Cc1ccsc1` (stereo not drawn), -81.9% (active).

As to `O=C1NC[C@H](Cc2ccc(O)cc2)N(C[C@@H]2CCCN2C[C@H](Cc2ccccc2)N2C[C@H](Cc3ccccc3)N(CC3CCCCC3)C(=O)C2=O)C1=O`, the max response, negative = inhibition was 8.41%.

Turning to `O=C(CSc1nc2[nH]ncc2c(=O)[nH]1)Nc1ccc(F)cc1`, the max response, negative = inhibition was 2.63%. On to `CC(=O)Nc1cc(-c2ccccc2N(C)C)cn2c(-c3ccc(F)c(Cl)c3)cnc12`, for which the max response, negative = inhibition is -55.6% (active). For `COc1cc2nnn(-c3ccncc3)c2cc1OC`, the max response, negative = inhibition was 28%.

On to `O=C1CCC(=O)N1CCC(=O)N(C(=O)NC1CCCCC1)C1CCCCC1`, for which the max response, negative = inhibition is 14.6%. Consider `COc1ccc(C(C)(C)C)cc1NC(=O)CCN1C(=O)C2CCCCC2C1=O` (stereo not drawn), for which the max response, negative = inhibition was 4.26%. Then `CCC(C)CN1C(=O)CN(S(C)(=O)=O)CC1(C)C(=O)Nc1ccc2c(c1)OCCO2` (stereo not drawn), with 15.4%; and `Cc1ccc(Sc2ccc(NC(=O)c3ccc(F)cc3)cc2C#N)cc1`, with 0%. The result for `CN1CCN(c2ccc([N+](=O)[O-])c(Sc3nc4ccccc4[nH]3)c2)CC1` reads -91.8% (active); that for `C[C@H](CO)N1C[C@H](C)[C@@H](CN(C)S(=O)(=O)c2ccc(F)cc2)OCc2cnnn2CCCC1=O`, -22.3%; that for `O[C@@H]1C[C@H](c2ccccc2)N(Cc2cccs2)C[C@H]1n1cc(C2CC2)nn1`, 2.45%. With `CN(C)CCNC(=O)Nc1cccc(Cl)c1Cl`, the max response, negative = inhibition is -70.3% (active). The result for `O=C(CN1CCCCCC1)Nc1ccc(Br)cc1Br` reads -12.8%; that for `CCOc1ccccc1NC(=O)NC1CCCCCCC1`, 0.28%; that for `N#C/C(=C(/O)Cc1cccc2ccccc12)c1nc2ccccc2s1`, -26.8%. For the molecule `O=[N+]([O-])c1ccc(N(CCO)Cc2ccccc2)c([N+](=O)[O-])c1`, the max response, negative = inhibition is 5.91%.

Regarding `Cc1ccccc1C(OCC(O)CN1CCCCC1CCO)c1ccccc1` (stereo not drawn), the max response, negative = inhibition is -53.3% (active). The result for `C=CCN1CCN(c2ccncc2S(=O)(=O)N2CCN(C)CC2)CC1` reads 26.6%; that for `CCc1nc2ccc(C(=O)N3CCC(O)(Cc4ccccc4)CC3)cn2c1N(C)C(=O)Cc1ccccc1`, -22.4%. For `CCc1ccc(OC2(C)CCN(CCOc3ccc(C)cc3)C2)cc1` (stereo not drawn), the max response, negative = inhibition is -75% (active). Then `CC1(C(=O)NS(=O)(=O)C2CC2)CCCN(C(=O)CSc2ccccc2)C1` (stereo not drawn), with 0%; and `COc1ccc(NC(=O)C2(C)Cc3c(-c4ccc(C(N)=O)cc4)ccnc3O2)cc1` (stereo not drawn), with -3.64%. Then `COc1ccc(-n2cc(CN(C)Cc3n[nH]c(=O)[nH]3)c(-c3cccc(F)c3)n2)cc1`, with 0.876%. For `Cc1cc2cc3c(cc2nc1SCC(=O)Nc1c(C)cccc1C)CCC3`, the max response, negative = inhibition is -74.6% (active). The result for `CCCNC(=O)C1(C)CCCN(Cc2c(C)nn(-c3ccccc3)c2C)C1` (stereo not drawn) reads 19.2%.

With `CN1CCN(S(=O)(=O)c2ccc(N3CCN(c4ccccc4O)CC3)c([N+](=O)[O-])c2)CC1`, the max response, negative = inhibition was -19.5%.

These data come from PubChem BioAssay AID652054 (National Center for Advancing Translational Sciences (NCATS), 2013).
